Source: PubChem BioAssay AID624491 (Broad Institute, 2012)
In all, about 1,800 compounds went through this assay and about 1,400 (78%) were called active. Another 2% or so got no clear call; they are omitted.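 Rule for the calls: active = fitted curve crossing a set activation limit at or below the highest valid dose tested; inconclusive = flat fit at 30 to 70% activation, or poor fit; inactive = the rest, including signal decreases.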 The set was probably picked from earlier hits. The list is a sample of the results. Results with a measured potency or affinity are listed apart.

assay: blockers of NLG process in reporter cells – D54 ERlucT cells, luminescence, cherry-picks, dose response (AID 624491); details: D54 ERlucT glycosylation luciferase reporter, 24 h, 100% = twice neutral-control luminescence; series mostly up to 19.5 µM; activation (NLG inhibition): at the top concentration;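 note: signal gain reflects blocked N-linked glycosylation of a luciferase reporter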

Activation (NLG inhibition), inactive:
Oc1ccc(N=Nc2ccccc2)o1 4.57%
CCCCCc1ccc(OCCC[n+]2ccccc2)c(CCCCC)c1 -7.5%
Cc1noc(C)c1COc1ccccc1C(=O)N1CCN(c2cccc(C(F)(F)F)c2)CC1 41.9%
CC1(C(=O)NCc2ccccc2)Cc2c(-c3ccccc3)ccnc2O1 (centres undefined) 30.5%
CC1(C(=O)Nc2ccc(Cl)cc2)Cc2c(-c3ccc4c(c3)OCO4)ccnc2O1 (centres undefined) 2.48%
COc1ccc(CCCNC(=O)C2(C)Cc3c(-c4ccc5c(c4)OCO5)ccnc3O2)cc1 (centres undefined) 67.4%
CC1(C(=O)NCc2ccccc2)Cc2c(-c3ccc4c(c3)OCO4)ccnc2O1 (centres undefined) 48.3%
CC(=O)Nc1cccc(-c2ccnc3c2CC(C)(C(=O)NCc2ccc(N(C)C)cc2)O3)c1 (centres undefined) 30.5%
O=C(CCl)Nc1cc(-c2ccccc2)nn1-c1ccccc1 -66.9%
CCOC(=O)c1c(C)oc2c(F)c(F)c(F)c(F)c2c1=O -96.3%
COc1ccc(S(=O)(=O)Nc2ccc3c(c2)n(C)c(=O)n3C)cc1OC 10.9% [at 5 µM]
CCOC(=O)c1c(NC(C)=O)sc2c1CCC(C=O)=C2Sc1ccccc1 14.9% [at 5 µM]
CC(=O)Nc1sc(C)c(C)c1C(=O)OCC(=O)Nc1cccc(C)c1 130%
COC(=O)c1cc(=O)n(Cc2ccco2)c(=Nc2ccc(F)cc2)s1 1.44%
COc1ccc(-c2nc(NC(=O)C3CC(=O)N(c4ccc5c(c4)OCCO5)C3)sc2C)cc1 (centres undefined) 38%
Cc1cnc(NC(=O)C2CC(=O)N(c3cccc(Cl)c3)C2)s1 (centres undefined) 0.274% [at 5 µM]
CCOC(=O)C1CCN(Cc2cc(Cl)c3ccccc3c2O)CC1 5.3%
CCOC(=O)C1CCN(S(=O)(=O)Cc2ccccc2)CC1 -4.23% [at 5 µM]
CCOC(=O)/C=C(\C)Sc1cc(=O)oc2ccccc12 0.993%
Cc1ccc(OCC(=O)Nc2ccc(NC(=O)c3cccs3)cc2)c(C)c1 602%
Cc1ccc(C(=O)Nc2ccc(C(=O)/C=C/c3cccs3)cc2)cc1 14.5%
COc1ccc(Nc2nc(N)c(C(=O)c3ccc(F)cc3)s2)cc1 -4.92%
Cc1nn(CC(C)C)c(Cl)c1C(=O)N(c1ccc(Cl)cc1F)S(C)(=O)=O 61.3%
C[C@]1(O)CC(=O)C=C[C@H]1Nc1ccccc1 80%
COc1cccc(-c2cc(C(=O)Nc3cc(OC)c(OC)c(OC)c3)no2)c1 37.2%
COc1cc(NC(=O)N2CCc3nc(NCc4cccc(Oc5ccccc5)c4)ncc3C2)cc(OC)c1OC 33.2%
COc1cc2cc(-c3ccc(O)cc3O)nc(C)c2cc1OC 22%
COc1ccc(C(=O)n2c(-c3ccco3)nc3ccccc32)cc1 18.1%
CCOC(=O)C(=Cc1ccc(-c2ccsc2C(=O)OC)o1)C(=O)OCC 47.5%
